Results: publication PMC7862700, “An all-to-all approach to the identification of sequence-specific readers for epigenetic DNA modifications on cytosine”

How the values were obtained:
Assay in all cases: DAPPL (digital affinity profiling via proximity ligation, sequencing); 10 mM Tris-HCl pH 7.5, 50 mM NaCl, 1 mM DTT, 4% glycerol, room temperature, 30 min; GST-TFs on glutathione beads, 16-mer random dsDNA library, 0.1% formaldehyde crosslink after washing; high values mean tight binding
FEV = molecular target: T1, FEV (Homo sapiens, UniProt Q99581 1-238); settings: protein: recombinant; tags: N-terminal GST; dsDNA, one strand shown
T1 sequence: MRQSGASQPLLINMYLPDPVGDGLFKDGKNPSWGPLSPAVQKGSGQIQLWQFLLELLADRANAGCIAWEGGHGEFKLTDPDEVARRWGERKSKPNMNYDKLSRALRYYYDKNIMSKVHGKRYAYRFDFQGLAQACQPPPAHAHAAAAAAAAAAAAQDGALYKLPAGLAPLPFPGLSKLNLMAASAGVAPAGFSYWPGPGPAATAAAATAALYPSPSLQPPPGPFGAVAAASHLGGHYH
Method in brief: (§1)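 Human transcription factors were made in yeast as GST fusions, captured on glutathione beads and barcoded with DNA. With a tag-only sample included, the pool was incubated with 200 nmole of a random double-stranded 16-mer DNA library in Tris/NaCl/DTT/glycerol buffer at room temperature for 30 min, then crosslinked with 0.1% formaldehyde after washing, ligated by proximity, amplified and sequenced. For binding signal, each hexamer's read frequency for a factor is divided by its frequency for the tag-only sample.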

ETV5 = ETV5 (Homo sapiens, UniProt P41161 1-510); settings: protein: recombinant; tags: N-terminal GST; dsDNA, one strand shown
Chain of ETV5 (P41161 whole entry): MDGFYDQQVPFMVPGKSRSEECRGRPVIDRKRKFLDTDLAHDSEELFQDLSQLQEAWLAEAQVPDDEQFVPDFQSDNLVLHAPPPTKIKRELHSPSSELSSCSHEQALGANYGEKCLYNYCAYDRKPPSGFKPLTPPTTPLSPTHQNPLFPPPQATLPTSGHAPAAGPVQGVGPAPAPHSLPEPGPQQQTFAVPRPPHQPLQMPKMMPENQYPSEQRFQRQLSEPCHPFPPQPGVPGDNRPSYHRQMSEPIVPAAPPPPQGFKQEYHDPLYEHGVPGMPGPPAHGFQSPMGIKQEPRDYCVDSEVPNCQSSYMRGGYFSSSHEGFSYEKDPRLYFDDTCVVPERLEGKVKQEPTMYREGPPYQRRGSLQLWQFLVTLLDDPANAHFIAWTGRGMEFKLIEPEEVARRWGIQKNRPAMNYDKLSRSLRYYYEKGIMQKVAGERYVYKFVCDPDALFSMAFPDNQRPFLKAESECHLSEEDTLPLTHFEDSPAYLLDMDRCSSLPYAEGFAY
Method in brief: as §1

HSF1 = HSF1 (Homo sapiens, UniProt Q00613 1-529); settings: protein: recombinant; tags: N-terminal GST; chain copies: 3; dsDNA, one strand shown
Chain of HSF1 (Q00613 whole entry): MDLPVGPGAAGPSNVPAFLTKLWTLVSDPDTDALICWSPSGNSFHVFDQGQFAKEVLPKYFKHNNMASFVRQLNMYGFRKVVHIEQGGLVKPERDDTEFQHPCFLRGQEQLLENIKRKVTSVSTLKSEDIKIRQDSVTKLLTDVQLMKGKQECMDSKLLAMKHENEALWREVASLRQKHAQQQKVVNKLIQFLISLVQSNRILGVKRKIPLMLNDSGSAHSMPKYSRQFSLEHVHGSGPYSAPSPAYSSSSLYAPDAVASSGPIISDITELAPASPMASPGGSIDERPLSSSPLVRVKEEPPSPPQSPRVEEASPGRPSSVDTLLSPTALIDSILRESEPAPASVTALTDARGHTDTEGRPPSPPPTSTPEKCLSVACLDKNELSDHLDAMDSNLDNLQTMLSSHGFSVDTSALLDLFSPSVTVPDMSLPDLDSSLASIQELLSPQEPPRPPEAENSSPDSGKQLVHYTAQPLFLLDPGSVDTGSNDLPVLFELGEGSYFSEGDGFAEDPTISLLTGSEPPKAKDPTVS
Method in brief: as §1

SPIC = molecular target: T2, SPIC (Homo sapiens, UniProt Q8N5J4 1-248); settings: protein: recombinant; tags: N-terminal GST; dsDNA, one strand shown
T2 sequence: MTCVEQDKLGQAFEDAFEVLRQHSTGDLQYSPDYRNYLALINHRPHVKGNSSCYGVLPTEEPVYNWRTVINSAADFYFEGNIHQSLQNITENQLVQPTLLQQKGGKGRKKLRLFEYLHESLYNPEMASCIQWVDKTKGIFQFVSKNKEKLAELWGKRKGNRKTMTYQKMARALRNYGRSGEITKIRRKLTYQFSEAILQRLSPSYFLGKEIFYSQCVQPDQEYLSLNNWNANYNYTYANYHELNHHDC
Method in brief: as §1

ELF4 = ELF4 (Homo sapiens, UniProt Q99607 1-663); settings: protein: recombinant; tags: N-terminal GST; dsDNA, one strand shown
Chain of ELF4 (Q99607 whole entry): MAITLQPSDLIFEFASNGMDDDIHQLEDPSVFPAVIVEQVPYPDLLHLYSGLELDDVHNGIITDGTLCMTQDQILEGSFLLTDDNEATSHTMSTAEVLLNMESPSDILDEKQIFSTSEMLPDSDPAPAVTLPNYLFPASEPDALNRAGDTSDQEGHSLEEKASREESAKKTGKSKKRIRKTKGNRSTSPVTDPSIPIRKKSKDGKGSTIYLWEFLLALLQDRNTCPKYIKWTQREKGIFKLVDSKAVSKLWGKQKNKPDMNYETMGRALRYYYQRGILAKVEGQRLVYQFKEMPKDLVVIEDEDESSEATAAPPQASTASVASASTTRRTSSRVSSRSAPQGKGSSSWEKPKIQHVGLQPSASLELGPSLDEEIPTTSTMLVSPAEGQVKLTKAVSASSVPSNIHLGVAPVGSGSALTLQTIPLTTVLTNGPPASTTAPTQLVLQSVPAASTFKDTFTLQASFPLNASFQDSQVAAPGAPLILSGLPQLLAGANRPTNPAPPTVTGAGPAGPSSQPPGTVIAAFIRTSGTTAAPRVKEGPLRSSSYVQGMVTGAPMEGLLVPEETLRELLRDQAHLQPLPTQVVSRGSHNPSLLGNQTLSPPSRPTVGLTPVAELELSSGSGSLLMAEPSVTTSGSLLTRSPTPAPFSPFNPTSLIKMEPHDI
Method in brief: as §1

ELK4 = molecular target: T3, ELK4 (Homo sapiens, UniProt P28324-2 1-405); settings: protein: recombinant; tags: N-terminal GST; dsDNA, one strand shown
T3 sequence: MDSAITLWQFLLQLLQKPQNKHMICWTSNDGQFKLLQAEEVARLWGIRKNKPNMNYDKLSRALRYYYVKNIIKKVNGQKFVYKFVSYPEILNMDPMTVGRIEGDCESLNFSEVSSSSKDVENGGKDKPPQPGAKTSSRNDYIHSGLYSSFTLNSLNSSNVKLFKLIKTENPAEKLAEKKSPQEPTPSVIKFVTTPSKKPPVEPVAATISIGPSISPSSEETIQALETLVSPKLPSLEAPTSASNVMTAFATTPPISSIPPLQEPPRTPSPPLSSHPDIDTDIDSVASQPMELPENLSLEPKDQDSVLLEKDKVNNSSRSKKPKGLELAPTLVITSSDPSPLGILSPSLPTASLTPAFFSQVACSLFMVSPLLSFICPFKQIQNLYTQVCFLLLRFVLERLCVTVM
Method in brief: as §1

ETV2 = molecular target: T4, ETV2 (Homo sapiens, UniProt O00321 1-342); settings: protein: recombinant; tags: N-terminal GST; dsDNA, one strand shown
T4 sequence: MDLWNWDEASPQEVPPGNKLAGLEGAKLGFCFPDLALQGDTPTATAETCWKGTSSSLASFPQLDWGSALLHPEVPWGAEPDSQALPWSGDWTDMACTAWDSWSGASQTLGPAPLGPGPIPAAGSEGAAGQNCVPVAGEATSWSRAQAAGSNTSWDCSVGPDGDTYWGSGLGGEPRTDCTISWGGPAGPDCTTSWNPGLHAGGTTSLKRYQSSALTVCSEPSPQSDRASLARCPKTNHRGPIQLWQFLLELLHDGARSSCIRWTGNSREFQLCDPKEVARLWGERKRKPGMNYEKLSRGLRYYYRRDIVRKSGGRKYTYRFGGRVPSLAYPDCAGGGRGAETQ
Method in brief: as §1

ELF3 = molecular target: T5, ELF3 (Homo sapiens, UniProt P78545 1-371); settings: protein: recombinant; tags: N-terminal GST; dsDNA, one strand shown
T5 sequence: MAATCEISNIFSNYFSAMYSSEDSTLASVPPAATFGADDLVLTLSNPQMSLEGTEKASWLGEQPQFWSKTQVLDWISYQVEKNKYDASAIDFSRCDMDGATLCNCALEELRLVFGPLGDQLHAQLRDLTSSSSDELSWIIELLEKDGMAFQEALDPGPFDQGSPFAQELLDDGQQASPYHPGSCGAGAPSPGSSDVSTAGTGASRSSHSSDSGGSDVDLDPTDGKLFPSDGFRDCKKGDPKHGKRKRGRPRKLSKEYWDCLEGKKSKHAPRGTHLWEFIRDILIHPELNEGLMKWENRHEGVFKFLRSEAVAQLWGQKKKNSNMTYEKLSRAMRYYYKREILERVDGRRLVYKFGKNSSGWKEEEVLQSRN
Method in brief: as §1

CRX = CRX (Homo sapiens, UniProt O43186 1-299); settings: protein: recombinant; tags: N-terminal GST; dsDNA, one strand shown
Chain of CRX (O43186 whole entry): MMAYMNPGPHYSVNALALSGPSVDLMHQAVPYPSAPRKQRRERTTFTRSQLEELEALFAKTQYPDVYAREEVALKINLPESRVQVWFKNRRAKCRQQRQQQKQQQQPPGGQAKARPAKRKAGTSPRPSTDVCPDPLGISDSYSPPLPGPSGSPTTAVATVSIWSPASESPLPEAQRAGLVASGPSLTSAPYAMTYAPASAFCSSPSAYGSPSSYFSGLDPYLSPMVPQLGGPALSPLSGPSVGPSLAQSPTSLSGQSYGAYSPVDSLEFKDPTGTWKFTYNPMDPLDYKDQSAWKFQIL
Method in brief: as §1

ETV1 = ETV1 (Homo sapiens, UniProt P50549 1-477); settings: protein: recombinant; tags: N-terminal GST; dsDNA, one strand shown
Chain of ETV1 (P50549 whole entry): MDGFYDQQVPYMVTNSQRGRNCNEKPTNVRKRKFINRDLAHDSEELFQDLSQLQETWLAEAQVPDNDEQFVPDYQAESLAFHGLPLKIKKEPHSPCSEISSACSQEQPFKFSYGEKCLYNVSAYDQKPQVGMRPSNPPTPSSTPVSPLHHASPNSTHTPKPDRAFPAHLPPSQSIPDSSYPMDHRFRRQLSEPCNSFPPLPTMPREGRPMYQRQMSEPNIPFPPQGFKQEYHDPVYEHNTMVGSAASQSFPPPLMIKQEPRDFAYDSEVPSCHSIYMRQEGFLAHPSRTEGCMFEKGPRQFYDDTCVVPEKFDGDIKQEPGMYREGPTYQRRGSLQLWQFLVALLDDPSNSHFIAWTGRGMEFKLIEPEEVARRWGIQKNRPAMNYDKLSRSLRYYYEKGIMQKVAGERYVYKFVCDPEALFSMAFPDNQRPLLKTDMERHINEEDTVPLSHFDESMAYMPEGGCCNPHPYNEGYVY
Method in brief: as §1

ERF = molecular target: T6, ERF (Homo sapiens, UniProt P50548 1-548); settings: protein: recombinant; tags: N-terminal GST; dsDNA, one strand shown
T6 sequence: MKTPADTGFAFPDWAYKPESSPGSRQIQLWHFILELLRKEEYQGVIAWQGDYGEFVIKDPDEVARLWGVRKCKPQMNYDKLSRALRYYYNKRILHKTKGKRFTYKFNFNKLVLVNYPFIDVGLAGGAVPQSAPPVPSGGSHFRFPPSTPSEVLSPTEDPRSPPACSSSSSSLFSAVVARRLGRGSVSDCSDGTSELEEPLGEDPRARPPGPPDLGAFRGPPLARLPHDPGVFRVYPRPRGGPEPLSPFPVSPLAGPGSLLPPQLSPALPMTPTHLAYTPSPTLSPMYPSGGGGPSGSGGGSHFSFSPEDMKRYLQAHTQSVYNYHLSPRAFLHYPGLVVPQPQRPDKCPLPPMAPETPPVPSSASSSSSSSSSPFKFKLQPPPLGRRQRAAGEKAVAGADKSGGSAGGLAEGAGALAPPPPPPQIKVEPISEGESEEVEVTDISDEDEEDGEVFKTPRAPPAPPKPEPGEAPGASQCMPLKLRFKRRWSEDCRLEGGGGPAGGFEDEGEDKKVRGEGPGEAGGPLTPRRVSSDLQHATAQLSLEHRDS
Method in brief: as §1

ETV3L = molecular target: T7, ETV3L (Homo sapiens, UniProt Q6ZN32 1-361); settings: protein: recombinant; tags: N-terminal GST; dsDNA, one strand shown
T7 sequence: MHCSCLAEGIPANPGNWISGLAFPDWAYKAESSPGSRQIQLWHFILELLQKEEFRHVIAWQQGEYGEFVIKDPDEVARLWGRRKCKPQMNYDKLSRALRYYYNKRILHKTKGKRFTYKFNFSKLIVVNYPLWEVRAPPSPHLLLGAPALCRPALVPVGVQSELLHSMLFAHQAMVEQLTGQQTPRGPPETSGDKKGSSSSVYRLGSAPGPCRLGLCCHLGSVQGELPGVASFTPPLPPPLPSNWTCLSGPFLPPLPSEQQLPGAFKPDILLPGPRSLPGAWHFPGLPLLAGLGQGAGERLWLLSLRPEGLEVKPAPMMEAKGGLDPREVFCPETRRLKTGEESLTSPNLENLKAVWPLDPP
Method in brief: as §1

ETS2 = molecular target: T8, ETS2 (Homo sapiens, UniProt P15036 1-469); settings: protein: recombinant; tags: N-terminal GST; dsDNA, one strand shown
T8 sequence: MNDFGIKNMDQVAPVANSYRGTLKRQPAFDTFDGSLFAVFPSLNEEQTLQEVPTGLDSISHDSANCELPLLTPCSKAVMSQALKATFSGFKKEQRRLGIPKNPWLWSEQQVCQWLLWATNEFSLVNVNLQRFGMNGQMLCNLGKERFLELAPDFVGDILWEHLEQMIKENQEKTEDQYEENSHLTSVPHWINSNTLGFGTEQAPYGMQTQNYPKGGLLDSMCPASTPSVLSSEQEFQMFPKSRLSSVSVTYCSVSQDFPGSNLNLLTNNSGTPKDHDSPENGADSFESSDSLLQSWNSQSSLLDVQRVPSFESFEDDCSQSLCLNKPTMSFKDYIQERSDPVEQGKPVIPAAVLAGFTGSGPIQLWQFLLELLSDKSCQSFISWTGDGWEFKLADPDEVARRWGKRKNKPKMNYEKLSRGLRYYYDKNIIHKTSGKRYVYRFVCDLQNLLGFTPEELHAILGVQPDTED
Method in brief: as §1

SPDEF = molecular target: T9, SPDEF (Homo sapiens, UniProt O95238 1-335); settings: protein: recombinant; tags: N-terminal GST; dsDNA, one strand shown
T9 sequence: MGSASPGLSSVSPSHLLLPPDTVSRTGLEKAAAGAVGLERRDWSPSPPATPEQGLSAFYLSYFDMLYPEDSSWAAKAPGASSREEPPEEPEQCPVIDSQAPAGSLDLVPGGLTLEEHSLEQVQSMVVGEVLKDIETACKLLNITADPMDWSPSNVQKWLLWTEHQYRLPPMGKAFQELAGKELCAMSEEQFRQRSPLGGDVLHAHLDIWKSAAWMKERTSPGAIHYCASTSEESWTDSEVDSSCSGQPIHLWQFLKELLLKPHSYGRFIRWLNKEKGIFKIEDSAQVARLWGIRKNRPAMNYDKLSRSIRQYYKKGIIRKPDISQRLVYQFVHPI
Method in brief: as §1

ETV7 = molecular target: T10, ETV7 (Homo sapiens, UniProt Q9Y603 1-341); settings: protein: recombinant; tags: N-terminal GST; dsDNA, one strand shown
T10 sequence: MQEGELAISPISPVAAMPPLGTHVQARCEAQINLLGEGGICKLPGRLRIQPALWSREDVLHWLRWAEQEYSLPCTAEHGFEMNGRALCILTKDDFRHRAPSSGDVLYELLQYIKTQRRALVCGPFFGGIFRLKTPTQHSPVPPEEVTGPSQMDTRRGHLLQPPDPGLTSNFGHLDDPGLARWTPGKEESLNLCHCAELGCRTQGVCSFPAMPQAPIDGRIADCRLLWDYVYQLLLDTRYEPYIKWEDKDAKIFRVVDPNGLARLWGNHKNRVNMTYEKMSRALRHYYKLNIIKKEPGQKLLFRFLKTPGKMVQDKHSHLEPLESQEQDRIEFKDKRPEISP
Method in brief: as §1

ELF5 = molecular target: T11, ELF5 (Homo sapiens, UniProt Q9UKW6-2 1-255); settings: protein: recombinant; tags: N-terminal GST; dsDNA, one strand shown
T11 sequence: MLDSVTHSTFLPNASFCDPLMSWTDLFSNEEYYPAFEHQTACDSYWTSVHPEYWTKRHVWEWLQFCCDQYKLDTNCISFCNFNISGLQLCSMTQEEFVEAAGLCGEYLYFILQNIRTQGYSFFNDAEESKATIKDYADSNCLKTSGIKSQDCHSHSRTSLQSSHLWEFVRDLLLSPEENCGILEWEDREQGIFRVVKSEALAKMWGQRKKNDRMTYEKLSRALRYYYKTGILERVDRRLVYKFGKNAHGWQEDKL
Method in brief: as §1

ETV3 = molecular target: T12, ETV3 (Homo sapiens, UniProt P41162-2 1-143); settings: protein: recombinant; tags: N-terminal GST; dsDNA, one strand shown
T12 sequence: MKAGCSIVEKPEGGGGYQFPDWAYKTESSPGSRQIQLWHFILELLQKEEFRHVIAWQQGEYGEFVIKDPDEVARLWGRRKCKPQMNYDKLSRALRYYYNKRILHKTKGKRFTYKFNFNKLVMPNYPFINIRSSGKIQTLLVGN
Method in brief: as §1

ETV6 = ETV6 (Homo sapiens, UniProt P41212 1-452); settings: protein: recombinant; tags: N-terminal GST; dsDNA, one strand shown
Chain of ETV6 (P41212 whole entry): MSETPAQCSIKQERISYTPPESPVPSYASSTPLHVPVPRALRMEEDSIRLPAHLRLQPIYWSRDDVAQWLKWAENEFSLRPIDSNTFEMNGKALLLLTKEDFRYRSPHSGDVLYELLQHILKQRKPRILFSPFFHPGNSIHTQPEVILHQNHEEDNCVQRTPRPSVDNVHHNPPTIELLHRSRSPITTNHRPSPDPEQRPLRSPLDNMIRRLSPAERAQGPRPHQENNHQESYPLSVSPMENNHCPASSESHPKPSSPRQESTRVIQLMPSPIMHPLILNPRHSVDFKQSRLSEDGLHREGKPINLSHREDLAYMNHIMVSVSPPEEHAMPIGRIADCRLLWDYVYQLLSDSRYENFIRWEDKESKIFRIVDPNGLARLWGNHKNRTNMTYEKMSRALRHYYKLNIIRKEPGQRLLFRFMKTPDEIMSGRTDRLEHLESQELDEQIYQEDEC
Method in brief: as §1

## ACCTTA
FEV
  binding signal: 1.27 fold enrichment (6-mer frequency, TF over GST control)
ETV5
  binding signal: 1.23 fold enrichment (6-mer frequency, TF over GST control)
HSF1
  binding signal: 1.19 fold enrichment (6-mer frequency, TF over GST control)
SPIC
  binding signal: 1.11 fold enrichment (6-mer frequency, TF over GST control)
ELF4
  binding signal: 1.24 fold enrichment (6-mer frequency, TF over GST control)
ELK4
  binding signal: 1.32 fold enrichment (6-mer frequency, TF over GST control)
ETV2
  binding signal: 1.32 fold enrichment (6-mer frequency, TF over GST control)
ELF3
  binding signal: 1.22 fold enrichment (6-mer frequency, TF over GST control)
CRX
  binding signal: 1.43 fold enrichment (6-mer frequency, TF over GST control)
ETV1
  binding signal: 1.4 fold enrichment (6-mer frequency, TF over GST control)
ERF
  binding signal: 1.29 fold enrichment (6-mer frequency, TF over GST control)
ETV3L
  binding signal: 1.19 fold enrichment (6-mer frequency, TF over GST control)
ETS2
  binding signal: 1.16 fold enrichment (6-mer frequency, TF over GST control)
SPDEF
  binding signal: 1.3 fold enrichment (6-mer frequency, TF over GST control)
ETV7
  binding signal: 1.21 fold enrichment (6-mer frequency, TF over GST control)
ELF5
  binding signal: 1.26 fold enrichment (6-mer frequency, TF over GST control)
ETV3
  binding signal: 1.17 fold enrichment (6-mer frequency, TF over GST control)
ETV6
  binding signal: 1.21 fold enrichment (6-mer frequency, TF over GST control)
